# Laboratory results published in article PMC7862700, “An all-to-all approach to the identification of sequence-specific readers for epigenetic DNA modifications on cytosine”.
# Columns and labels:
# Test in all cases: DAPPL (digital affinity profiling via proximity ligation, sequencing); 10 mM Tris-HCl pH 7.5, 50 mM NaCl, 1 mM DTT, 4% glycerol, room temperature, 30 min; GST-TFs on glutathione beads, 16-mer random dsDNA library, 0.1% formaldehyde crosslink after washing; high values mean tight binding
# [1] = biological target: T1, FLI1 (Homo sapiens, UniProt Q01543 1-452); conditions: protein: recombinant; tags: N-terminal GST; dsDNA, one strand shown
# T1 sequence: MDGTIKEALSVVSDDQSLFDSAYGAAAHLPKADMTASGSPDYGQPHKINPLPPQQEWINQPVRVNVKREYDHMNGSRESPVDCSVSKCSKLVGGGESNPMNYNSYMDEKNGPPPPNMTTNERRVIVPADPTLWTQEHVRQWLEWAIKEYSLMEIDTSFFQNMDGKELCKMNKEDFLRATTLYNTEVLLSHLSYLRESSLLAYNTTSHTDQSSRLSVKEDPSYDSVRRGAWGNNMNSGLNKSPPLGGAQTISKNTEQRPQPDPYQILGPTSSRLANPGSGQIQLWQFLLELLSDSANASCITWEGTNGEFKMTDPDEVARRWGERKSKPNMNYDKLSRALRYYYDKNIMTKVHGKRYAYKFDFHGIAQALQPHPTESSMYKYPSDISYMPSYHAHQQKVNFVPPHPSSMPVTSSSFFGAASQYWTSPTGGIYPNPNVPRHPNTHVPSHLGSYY
# Summary of the method: (§1)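 Binding signal is defined as a hexamer's read frequency for one factor over its frequency for the tag-only sample. To obtain reads, GST-fused human transcription factors were expressed in yeast, captured on glutathione beads, barcoded with DNA and pooled with that sample. Pools met 200 nmole of a 16-mer random double-stranded DNA library in Tris/NaCl/DTT/glycerol buffer for 30 min at room temperature before washing, 0.1% formaldehyde crosslinking, proximity ligation (BsaI/T4 ligase, 1 h, 37 °C), PCR and Illumina NextSeq500 sequencing.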
# [2] = biological target: T2, GABPA (Homo sapiens, UniProt Q06546 1-454); conditions: protein: recombinant; tags: N-terminal GST; dsDNA, one strand shown
# T2 sequence: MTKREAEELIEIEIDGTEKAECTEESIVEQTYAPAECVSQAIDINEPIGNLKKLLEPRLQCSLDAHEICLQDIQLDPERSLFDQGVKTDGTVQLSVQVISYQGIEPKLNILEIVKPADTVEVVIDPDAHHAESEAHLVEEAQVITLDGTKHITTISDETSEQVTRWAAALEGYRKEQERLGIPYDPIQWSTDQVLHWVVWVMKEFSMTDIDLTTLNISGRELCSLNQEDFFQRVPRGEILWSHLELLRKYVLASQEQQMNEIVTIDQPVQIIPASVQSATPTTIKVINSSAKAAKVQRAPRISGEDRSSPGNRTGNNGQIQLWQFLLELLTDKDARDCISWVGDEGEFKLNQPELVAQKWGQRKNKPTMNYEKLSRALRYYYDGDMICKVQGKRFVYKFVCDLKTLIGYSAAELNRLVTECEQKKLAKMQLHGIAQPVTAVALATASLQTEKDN
# Summary of the method: as §1
# [3] = biological target: T3, ERG (Homo sapiens, UniProt P11308 1-479); conditions: protein: recombinant; tags: N-terminal GST; dsDNA, one strand shown
# T3 sequence: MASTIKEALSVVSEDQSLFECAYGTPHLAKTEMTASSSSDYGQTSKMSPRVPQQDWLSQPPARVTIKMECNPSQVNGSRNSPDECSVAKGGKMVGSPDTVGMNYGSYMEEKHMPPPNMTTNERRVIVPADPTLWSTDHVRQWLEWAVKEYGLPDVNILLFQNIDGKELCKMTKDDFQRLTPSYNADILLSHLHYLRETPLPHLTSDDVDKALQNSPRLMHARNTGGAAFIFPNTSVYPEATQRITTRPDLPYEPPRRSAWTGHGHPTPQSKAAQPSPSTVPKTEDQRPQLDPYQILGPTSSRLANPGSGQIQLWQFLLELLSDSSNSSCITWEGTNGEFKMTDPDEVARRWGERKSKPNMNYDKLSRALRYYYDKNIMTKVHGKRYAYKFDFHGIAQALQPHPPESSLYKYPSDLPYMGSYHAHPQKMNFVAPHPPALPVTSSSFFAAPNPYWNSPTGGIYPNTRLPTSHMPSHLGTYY
# Summary of the method: as §1
# [4] = biological target: ELF1 (Homo sapiens, UniProt P32519 1-619); conditions: protein: recombinant; tags: N-terminal GST; dsDNA, one strand shown
# Sequence of ELF1 (P32519 whole entry): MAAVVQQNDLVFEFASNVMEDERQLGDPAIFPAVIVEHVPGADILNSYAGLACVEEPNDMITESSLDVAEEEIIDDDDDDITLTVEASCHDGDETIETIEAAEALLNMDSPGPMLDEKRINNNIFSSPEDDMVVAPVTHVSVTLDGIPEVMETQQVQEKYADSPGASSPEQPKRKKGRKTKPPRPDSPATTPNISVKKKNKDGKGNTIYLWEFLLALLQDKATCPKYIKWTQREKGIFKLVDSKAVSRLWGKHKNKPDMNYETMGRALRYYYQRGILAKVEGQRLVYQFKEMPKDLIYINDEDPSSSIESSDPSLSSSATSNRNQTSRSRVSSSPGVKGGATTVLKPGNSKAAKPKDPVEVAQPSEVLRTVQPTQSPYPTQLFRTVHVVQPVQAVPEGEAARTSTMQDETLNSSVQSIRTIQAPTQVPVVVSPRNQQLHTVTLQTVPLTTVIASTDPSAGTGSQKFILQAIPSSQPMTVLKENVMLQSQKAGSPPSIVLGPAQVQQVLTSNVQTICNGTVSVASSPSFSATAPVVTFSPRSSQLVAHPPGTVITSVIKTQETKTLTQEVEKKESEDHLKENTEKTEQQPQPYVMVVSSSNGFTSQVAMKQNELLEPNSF
# Summary of the method: as §1
# [5] = biological target: T4, EHF (Homo sapiens, UniProt Q9NZC4 1-300); conditions: protein: recombinant; tags: N-terminal GST; dsDNA, one strand shown
# T4 sequence: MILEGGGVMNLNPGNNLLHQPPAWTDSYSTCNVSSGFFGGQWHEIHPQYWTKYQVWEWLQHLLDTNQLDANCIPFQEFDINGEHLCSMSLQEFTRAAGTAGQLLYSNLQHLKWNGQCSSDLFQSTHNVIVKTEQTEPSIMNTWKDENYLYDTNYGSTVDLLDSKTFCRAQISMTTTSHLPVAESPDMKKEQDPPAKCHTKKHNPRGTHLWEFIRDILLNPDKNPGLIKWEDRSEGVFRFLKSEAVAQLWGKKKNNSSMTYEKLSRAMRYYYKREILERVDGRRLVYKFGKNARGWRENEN
# Summary of the method: as §1
# [6] = biological target: SPI1 (Homo sapiens, UniProt P17947 1-270); conditions: protein: recombinant; tags: N-terminal GST; dsDNA, one strand shown
# Summary of the method: as §1
# [7] = biological target: SPIB (Homo sapiens, UniProt Q01892 1-262); conditions: protein: recombinant; tags: N-terminal GST; dsDNA, one strand shown
# Sequence of SPIB (Q01892 whole entry): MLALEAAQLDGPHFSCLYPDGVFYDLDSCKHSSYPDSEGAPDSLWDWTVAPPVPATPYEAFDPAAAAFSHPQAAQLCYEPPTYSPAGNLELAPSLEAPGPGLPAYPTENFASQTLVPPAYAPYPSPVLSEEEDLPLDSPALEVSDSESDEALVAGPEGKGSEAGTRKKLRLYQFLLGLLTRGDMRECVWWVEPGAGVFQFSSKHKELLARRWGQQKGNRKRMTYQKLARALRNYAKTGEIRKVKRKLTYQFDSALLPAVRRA
# Summary of the method: as §1
# [8] = biological target: T5, FEV (Homo sapiens, UniProt Q99581 1-238); conditions: protein: recombinant; tags: N-terminal GST; dsDNA, one strand shown
# T5 sequence: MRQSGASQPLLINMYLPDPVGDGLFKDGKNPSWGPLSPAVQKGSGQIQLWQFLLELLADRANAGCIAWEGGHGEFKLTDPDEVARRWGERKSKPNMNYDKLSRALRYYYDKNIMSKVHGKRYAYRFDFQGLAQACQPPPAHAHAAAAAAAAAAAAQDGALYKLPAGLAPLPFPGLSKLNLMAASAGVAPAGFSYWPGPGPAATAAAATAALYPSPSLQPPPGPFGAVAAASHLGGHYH
# Summary of the method: as §1
# [9] = biological target: ETV5 (Homo sapiens, UniProt P41161 1-510); conditions: protein: recombinant; tags: N-terminal GST; dsDNA, one strand shown
# Sequence of ETV5 (P41161 whole entry): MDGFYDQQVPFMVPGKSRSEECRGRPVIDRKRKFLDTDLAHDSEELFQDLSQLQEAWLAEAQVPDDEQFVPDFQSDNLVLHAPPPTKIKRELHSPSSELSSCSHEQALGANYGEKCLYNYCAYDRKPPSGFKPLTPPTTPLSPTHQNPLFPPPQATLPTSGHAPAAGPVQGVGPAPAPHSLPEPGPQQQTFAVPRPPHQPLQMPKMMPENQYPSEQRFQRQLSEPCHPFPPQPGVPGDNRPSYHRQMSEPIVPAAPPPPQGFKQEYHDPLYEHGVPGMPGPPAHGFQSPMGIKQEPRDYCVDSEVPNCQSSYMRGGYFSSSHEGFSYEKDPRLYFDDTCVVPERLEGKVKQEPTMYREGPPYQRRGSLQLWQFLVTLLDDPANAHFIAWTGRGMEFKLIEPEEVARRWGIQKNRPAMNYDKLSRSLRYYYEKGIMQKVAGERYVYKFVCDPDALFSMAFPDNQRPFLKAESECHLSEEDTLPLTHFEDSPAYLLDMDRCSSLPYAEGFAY
# Summary of the method: as §1
# [10] = biological target: HSF1 (Homo sapiens, UniProt Q00613 1-529); conditions: protein: recombinant; tags: N-terminal GST; chain copies: 3; dsDNA, one strand shown
# Sequence of HSF1 (Q00613 whole entry): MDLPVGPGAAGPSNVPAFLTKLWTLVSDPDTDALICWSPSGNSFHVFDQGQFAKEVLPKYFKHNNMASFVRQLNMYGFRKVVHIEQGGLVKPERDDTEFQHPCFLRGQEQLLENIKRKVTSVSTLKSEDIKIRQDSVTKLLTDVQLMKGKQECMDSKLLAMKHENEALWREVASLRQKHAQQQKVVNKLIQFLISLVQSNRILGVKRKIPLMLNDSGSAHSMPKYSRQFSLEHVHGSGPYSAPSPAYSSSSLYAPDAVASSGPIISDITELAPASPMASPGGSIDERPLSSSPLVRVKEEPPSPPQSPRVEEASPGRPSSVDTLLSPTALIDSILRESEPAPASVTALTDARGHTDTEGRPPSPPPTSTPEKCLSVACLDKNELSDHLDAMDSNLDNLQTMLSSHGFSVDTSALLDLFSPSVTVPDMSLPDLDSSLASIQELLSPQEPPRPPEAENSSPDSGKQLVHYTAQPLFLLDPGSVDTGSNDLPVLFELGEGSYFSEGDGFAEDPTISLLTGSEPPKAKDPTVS
# Summary of the method: as §1
# [11] = biological target: T6, SPIC (Homo sapiens, UniProt Q8N5J4 1-248); conditions: protein: recombinant; tags: N-terminal GST; dsDNA, one strand shown
# T6 sequence: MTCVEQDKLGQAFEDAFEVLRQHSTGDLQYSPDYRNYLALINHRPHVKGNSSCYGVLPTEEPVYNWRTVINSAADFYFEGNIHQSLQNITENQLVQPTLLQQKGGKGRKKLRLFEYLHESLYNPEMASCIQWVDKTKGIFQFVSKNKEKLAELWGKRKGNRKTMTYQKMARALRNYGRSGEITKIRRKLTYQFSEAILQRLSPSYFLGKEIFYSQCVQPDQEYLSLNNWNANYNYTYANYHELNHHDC
# Summary of the method: as §1
# [12] = biological target: ELF4 (Homo sapiens, UniProt Q99607 1-663); conditions: protein: recombinant; tags: N-terminal GST; dsDNA, one strand shown
# Sequence of ELF4 (Q99607 whole entry): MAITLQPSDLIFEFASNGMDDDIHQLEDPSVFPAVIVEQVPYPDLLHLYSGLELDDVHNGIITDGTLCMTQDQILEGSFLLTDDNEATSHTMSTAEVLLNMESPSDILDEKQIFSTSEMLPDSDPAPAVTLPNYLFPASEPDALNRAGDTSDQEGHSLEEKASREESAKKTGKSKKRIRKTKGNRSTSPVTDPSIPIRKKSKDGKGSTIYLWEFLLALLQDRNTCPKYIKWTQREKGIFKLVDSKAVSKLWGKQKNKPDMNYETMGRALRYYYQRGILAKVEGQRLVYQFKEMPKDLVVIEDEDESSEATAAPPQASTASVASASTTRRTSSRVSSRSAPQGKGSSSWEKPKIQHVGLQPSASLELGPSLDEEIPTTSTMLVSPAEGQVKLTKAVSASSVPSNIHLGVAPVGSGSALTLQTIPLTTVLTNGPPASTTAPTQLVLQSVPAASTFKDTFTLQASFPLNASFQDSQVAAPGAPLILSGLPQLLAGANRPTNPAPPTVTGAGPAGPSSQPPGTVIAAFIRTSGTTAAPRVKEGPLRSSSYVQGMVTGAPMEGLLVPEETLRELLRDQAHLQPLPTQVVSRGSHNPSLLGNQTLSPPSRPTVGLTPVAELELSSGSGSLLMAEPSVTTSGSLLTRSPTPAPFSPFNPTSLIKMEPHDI
# Summary of the method: as §1
# [13] = biological target: T7, ELK4 (Homo sapiens, UniProt P28324-2 1-405); conditions: protein: recombinant; tags: N-terminal GST; dsDNA, one strand shown
# T7 sequence: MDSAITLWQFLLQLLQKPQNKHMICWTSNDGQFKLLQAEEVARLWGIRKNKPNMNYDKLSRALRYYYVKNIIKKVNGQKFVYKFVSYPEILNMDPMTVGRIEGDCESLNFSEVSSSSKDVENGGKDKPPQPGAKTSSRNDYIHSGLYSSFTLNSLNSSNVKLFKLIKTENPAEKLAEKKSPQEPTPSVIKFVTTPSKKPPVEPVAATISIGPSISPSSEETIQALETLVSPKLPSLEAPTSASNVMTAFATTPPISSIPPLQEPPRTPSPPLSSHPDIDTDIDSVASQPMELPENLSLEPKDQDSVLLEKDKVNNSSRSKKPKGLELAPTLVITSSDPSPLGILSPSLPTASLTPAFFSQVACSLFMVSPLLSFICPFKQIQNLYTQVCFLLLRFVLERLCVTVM
# Summary of the method: as §1
# [14] = biological target: T8, ETV2 (Homo sapiens, UniProt O00321 1-342); conditions: protein: recombinant; tags: N-terminal GST; dsDNA, one strand shown
# T8 sequence: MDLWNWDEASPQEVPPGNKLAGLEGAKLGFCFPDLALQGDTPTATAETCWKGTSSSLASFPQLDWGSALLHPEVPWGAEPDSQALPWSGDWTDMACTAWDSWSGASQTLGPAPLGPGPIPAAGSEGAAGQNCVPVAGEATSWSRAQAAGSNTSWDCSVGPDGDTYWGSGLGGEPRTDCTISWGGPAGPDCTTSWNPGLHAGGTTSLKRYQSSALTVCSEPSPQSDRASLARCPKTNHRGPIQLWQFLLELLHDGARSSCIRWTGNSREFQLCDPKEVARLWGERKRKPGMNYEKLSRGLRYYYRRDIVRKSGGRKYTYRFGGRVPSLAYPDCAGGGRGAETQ
# Summary of the method: as §1
# [15] = biological target: T9, ELF3 (Homo sapiens, UniProt P78545 1-371); conditions: protein: recombinant; tags: N-terminal GST; dsDNA, one strand shown
# T9 sequence: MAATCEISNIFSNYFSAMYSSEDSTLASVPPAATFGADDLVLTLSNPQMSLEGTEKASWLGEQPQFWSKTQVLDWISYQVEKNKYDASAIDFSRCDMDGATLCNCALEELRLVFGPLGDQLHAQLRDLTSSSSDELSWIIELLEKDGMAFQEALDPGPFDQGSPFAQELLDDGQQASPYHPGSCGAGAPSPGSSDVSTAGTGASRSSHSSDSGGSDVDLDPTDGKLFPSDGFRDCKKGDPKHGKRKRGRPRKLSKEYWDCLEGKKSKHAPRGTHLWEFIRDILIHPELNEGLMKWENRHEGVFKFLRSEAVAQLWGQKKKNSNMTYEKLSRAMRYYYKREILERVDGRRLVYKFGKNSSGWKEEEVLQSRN
# Summary of the method: as §1
# [16] = biological target: ETV1 (Homo sapiens, UniProt P50549 1-477); conditions: protein: recombinant; tags: N-terminal GST; dsDNA, one strand shown
# Sequence of ETV1 (P50549 whole entry): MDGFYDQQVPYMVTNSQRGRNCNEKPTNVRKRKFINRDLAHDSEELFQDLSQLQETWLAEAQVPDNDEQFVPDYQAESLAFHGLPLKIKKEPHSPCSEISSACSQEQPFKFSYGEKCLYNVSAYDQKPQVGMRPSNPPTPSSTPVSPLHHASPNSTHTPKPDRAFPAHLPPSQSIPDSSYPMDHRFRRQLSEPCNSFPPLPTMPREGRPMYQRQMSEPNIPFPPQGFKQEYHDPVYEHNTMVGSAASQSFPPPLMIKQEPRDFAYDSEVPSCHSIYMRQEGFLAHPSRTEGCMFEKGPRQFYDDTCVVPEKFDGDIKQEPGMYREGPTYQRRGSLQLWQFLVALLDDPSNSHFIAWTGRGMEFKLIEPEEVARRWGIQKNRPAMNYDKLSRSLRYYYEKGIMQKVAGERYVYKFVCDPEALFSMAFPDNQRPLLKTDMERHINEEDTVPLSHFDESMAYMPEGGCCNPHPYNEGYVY
# Summary of the method: as §1
sequence,measurement,setting,value
CTCGGT,binding signal,[1],"1.12 fold enrichment (6-mer frequency, TF over GST control)"
same,binding signal,[2],"1.09 fold enrichment (6-mer frequency, TF over GST control)"
same,binding signal,[3],"1.04 fold enrichment (6-mer frequency, TF over GST control)"
same,binding signal,[4],"1.17 fold enrichment (6-mer frequency, TF over GST control)"
same,binding signal,[5],"1.07 fold enrichment (6-mer frequency, TF over GST control)"
same,binding signal,[6],"1.1 fold enrichment (6-mer frequency, TF over GST control)"
same,binding signal,[7],"1.21 fold enrichment (6-mer frequency, TF over GST control)"
same,binding signal,[8],"1.01 fold enrichment (6-mer frequency, TF over GST control)"
same,binding signal,[9],"1.1 fold enrichment (6-mer frequency, TF over GST control)"
same,binding signal,[10],"1.04 fold enrichment (6-mer frequency, TF over GST control)"
same,binding signal,[11],"1.06 fold enrichment (6-mer frequency, TF over GST control)"
same,binding signal,[12],"1.09 fold enrichment (6-mer frequency, TF over GST control)"
same,binding signal,[13],"1.12 fold enrichment (6-mer frequency, TF over GST control)"
same,binding signal,[14],"1.19 fold enrichment (6-mer frequency, TF over GST control)"
same,binding signal,[15],"1.16 fold enrichment (6-mer frequency, TF over GST control)"
same,binding signal,[16],"1.15 fold enrichment (6-mer frequency, TF over GST control)"
